# Test results published in PubChem BioAssay (NCI).
# About 79,000 compounds went through this panel and 15% of them were active in at least one assay; those are over-represented in the sample as a whole. Values without a mark were called inactive. Calls of active or inactive are those of the source. Rule as the data show it: active = growth inhibition above about 70%; inactive = the rest.
# Tests used:
# [1] = NCI Yeast Anticancer Drug Screen. Data for the wt2 strain (AID 169);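 also: 0% = growth of vehicle-treated yeast cultures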; conditions: S. cerevisiae wt2 strain growth inhibition, stronger effect = higher value
# Method in brief: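 Yeast cells were exposed to test compounds, and growth inhibition was measured relative to vehicle-treated controls.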
# [2] = NCI Yeast Anticancer Drug Screen. Data for the sgs1 strain (AID 173);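 also: 0% = growth of vehicle-only control cultures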; conditions: S. cerevisiae sgs1 mutant, stronger effect = higher value
# Method in brief: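 Yeast mutant strains carrying defined defects in DNA damage repair or cell cycle control were exposed to test compounds. Growth inhibition was scored against vehicle-treated controls.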
# [3] = NCI Yeast Anticancer Drug Screen. Data for the mlh1 rad18 strain (AID 175); conditions: S. cerevisiae mlh1 rad18 strain growth inhibition, stronger effect = higher value
# Method in brief: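 Growth inhibition of the yeast strain was measured after compound exposure and expressed relative to vehicle-treated controls. The strain carries defined defects in DNA damage repair.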
# [4] = NCI Yeast Anticancer Drug Screen. Data for the rad18 strain (AID 177); conditions: S. cerevisiae rad18 mutant growth inhibition, stronger effect = higher value
# Method in brief: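 Yeast carrying a defined DNA damage repair alteration were exposed to compounds. Growth inhibition was expressed relative to vehicle-treated controls.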
# [5] = NCI Yeast Anticancer Drug Screen. Data for the rad52 strain (AID 147);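 also: 0% = growth of vehicle-treated control cultures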; conditions: S. cerevisiae rad52 mutant growth inhibition, stronger effect = higher value
# Method in brief: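 Yeast strain carrying a DNA damage repair alteration was exposed to test compounds. Growth inhibition was measured relative to vehicle-treated controls.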
# [6] = NCI Yeast Anticancer Drug Screen. Data for the wt1 strain (AID 149);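 also: 0% = growth of vehicle-treated wt1 cultures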; conditions: S. cerevisiae wt1 strain (SPY 50644) growth inhibition, stronger effect = higher value
# Method in brief: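 wt1 strain grown with compound or vehicle; inhibition taken from the growth difference.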
# [7] = NCI Yeast Anticancer Drug Screen. Data for the rad50EPP+ strain (AID 151);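 also: 0% = growth of vehicle-treated control cultures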; conditions: S. cerevisiae rad50 mutant strain, stronger effect = higher value
# Method in brief: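 Yeast strain carrying rad50 alteration (rad50EPP+) exposed to compounds; growth inhibition measured relative to vehicle-treated controls.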
# [8] = NCI Yeast Anticancer Drug Screen. Data for the mgt1 strain (AID 153); conditions: S. cerevisiae mgt1 mutant growth inhibition, stronger effect = higher value
# Method in brief: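 Yeast mgt1 strain (DNA repair/cell-cycle alteration panel) exposed to compounds; growth inhibition measured relative to vehicle-treated controls.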
# [9] = NCI Yeast Anticancer Drug Screen. Data for the rad50 strain (AID 155);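 also: 0% = growth of vehicle-only cultures of the same strain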; conditions: S. cerevisiae rad50 strain growth inhibition, stronger effect = higher value
# Method in brief: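 DNA repair mutant yeast, compound exposure, growth read-out; inhibition is taken relative to vehicle.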
# [10] = NCI Yeast Anticancer Drug Screen. Data for the mec2-1 strain (AID 157); conditions: S. cerevisiae mec2-1 strain, stronger effect = higher value
# Method in brief: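 mec2-1 yeast strain, carrying an alteration in DNA damage repair or cell cycle control, was exposed to compounds; growth inhibition was measured relative to vehicle-treated controls.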
# [11] = NCI Yeast Anticancer Drug Screen. Data for the rad14 strain (AID 159);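 also: 0% = growth of vehicle-treated control cultures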; conditions: S. cerevisiae rad14 strain growth inhibition, stronger effect = higher value
# Method in brief: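 DNA repair-defective yeast, compound-exposed; % growth inhibition derived by comparison with vehicle-treated controls.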
# [12] = NCI Yeast Anticancer Drug Screen. Data for the sgs1 mgt1 strain (AID 161);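 also: 0% = growth of cultures given vehicle only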; conditions: S. cerevisiae sgs1 mgt1 strain, stronger effect = higher value
# Method in brief: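 Percent growth inhibition was derived by comparing compound-exposed mutant yeast with vehicle-exposed cultures. The strain carries alterations in DNA damage repair.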
# [13] = NCI Yeast Anticancer Drug Screen. Data for the CLN2oe strain (AID 163);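 also: 0% = growth of vehicle-only control cultures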; conditions: S. cerevisiae CLN2oe strain, stronger effect = higher value
# Method in brief: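 Yeast cells carrying a defined cell-cycle control alteration were exposed to test compounds. Growth inhibition was scored against vehicle-treated control cultures.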
# [14] = NCI Yeast Anticancer Drug Screen. Data for the cln2 rad14 strain (AID 165);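 also: 0% = growth equal to vehicle treated cultures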; conditions: S. cerevisiae cln2 rad14 strain, stronger effect = higher value
# Method in brief: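 Yeast carrying cln2 and rad14 alterations (cell cycle control and DNA damage repair) were exposed to compounds. Growth inhibition was measured against vehicle-treated controls.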
# [15] = NCI Yeast Anticancer Drug Screen. Data for the bub3 strain (AID 167); conditions: S. cerevisiae bub3 mutant strain, stronger effect = higher value
# Method in brief: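 In this screen, a yeast mutant lacking normal mitotic checkpoint function is challenged with compound. Relative growth versus vehicle gives the inhibition value.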
# [16] = at 5.0 µM (retest, dose inferred, filed as 0.5)
# [17] = at 50.0 µM (retest, dose inferred, filed as 5.0)
compound,measurement,setting,value
CCn1c(O)c(C=Nc2ccccc2)s/c1=N/Nc1nc(-c2ccccc2)cs1,growth inhibition,[1]; at 1.2 µM,-3%
same,growth inhibition,[1]; at 3.7 µM,-2%
same,growth inhibition,[1]; at 11.0 µM,-1%
same,growth inhibition,[1]; at 33.0 µM,2%
same,growth inhibition,[1]; at 100.0 µM,11%
same,growth inhibition,[2]; at 1.2 µM,-10%
same,growth inhibition,[2]; at 3.7 µM,7%
same,growth inhibition,[2]; at 11.0 µM,13%
same,growth inhibition,[2]; at 33.0 µM,22%
same,growth inhibition,[2]; at 100.0 µM,36%
same,growth inhibition,[3]; [16],-10%
same,growth inhibition,[3]; [17],25%
same,growth inhibition,[3]; at 50.0 µM,61.8%
same,growth inhibition,[4]; at 1.2 µM,-3%
same,growth inhibition,[4]; at 3.7 µM,-3%
same,growth inhibition,[4]; at 11.0 µM,-5%
same,growth inhibition,[4]; at 33.0 µM,9%
same,growth inhibition,[4]; at 100.0 µM,-12%
CN1C(=O)c2ccc3ccccc3c2C1=O,growth inhibition,[5]; at 1.2 µM,7%
same,growth inhibition,[5]; at 3.7 µM,11%
same,growth inhibition,[5]; at 11.0 µM,35%
same,growth inhibition,[5]; at 33.0 µM,53%
same,growth inhibition,[5]; at 100.0 µM,68%
same,growth inhibition,[6]; at 1.2 µM,2%
same,growth inhibition,[6]; at 3.7 µM,3%
same,growth inhibition,[6]; at 11.0 µM,17%
same,growth inhibition,[6]; at 33.0 µM,25%
same,growth inhibition,[6]; at 100.0 µM,25%
same,growth inhibition,[7]; at 1.2 µM,8%
same,growth inhibition,[7]; at 3.7 µM,12%
same,growth inhibition,[7]; at 11.0 µM,42%
same,growth inhibition,[7]; at 33.0 µM,58%
same,growth inhibition,[7]; at 100.0 µM,52%
same,growth inhibition,[8]; at 1.2 µM,1%
same,growth inhibition,[8]; at 3.7 µM,1%
same,growth inhibition,[8]; at 11.0 µM,20%
same,growth inhibition,[8]; at 33.0 µM,18%
same,growth inhibition,[8]; at 100.0 µM,25%
same,growth inhibition,[9]; at 1.2 µM,12%
same,growth inhibition,[9]; at 3.7 µM,32%
same,growth inhibition,[9]; [16],4%
same,growth inhibition,[9]; at 11.0 µM,61%
same,growth inhibition,[9]; at 33.0 µM,63%
same,growth inhibition,[9]; [17],62%
same,growth inhibition,[9]; at 50.0 µM,84.5% (active)
same,growth inhibition,[9]; at 100.0 µM,70% (active)
same,growth inhibition,[10]; at 1.2 µM,-5%
same,growth inhibition,[10]; at 3.7 µM,0%
same,growth inhibition,[10]; [16],0%
same,growth inhibition,[10]; at 11.0 µM,0%
same,growth inhibition,[10]; at 33.0 µM,17%
same,growth inhibition,[10]; [17],29%
same,growth inhibition,[10]; at 50.0 µM,41.9%
same,growth inhibition,[10]; at 100.0 µM,26%
same,growth inhibition,[11]; at 1.2 µM,3%
same,growth inhibition,[11]; at 3.7 µM,8%
same,growth inhibition,[11]; at 11.0 µM,20%
same,growth inhibition,[11]; at 33.0 µM,32%
same,growth inhibition,[11]; at 100.0 µM,43%
same,growth inhibition,[12]; [16],27%
same,growth inhibition,[12]; [17],54%
same,growth inhibition,[12]; at 50.0 µM,43%
same,growth inhibition,[13]; at 1.2 µM,3%
same,growth inhibition,[13]; at 3.7 µM,6%
same,growth inhibition,[13]; at 11.0 µM,18%
same,growth inhibition,[13]; at 33.0 µM,21%
same,growth inhibition,[13]; at 100.0 µM,27%
same,growth inhibition,[14]; [16],-39%
same,growth inhibition,[14]; [17],6%
same,growth inhibition,[14]; at 50.0 µM,33.4%
same,growth inhibition,[15]; at 1.2 µM,6%
same,growth inhibition,[15]; at 3.7 µM,8%
same,growth inhibition,[15]; [16],4%
same,growth inhibition,[15]; at 11.0 µM,37%
same,growth inhibition,[15]; at 33.0 µM,35%
same,growth inhibition,[15]; [17],37%
same,growth inhibition,[15]; at 50.0 µM,48.8%
same,growth inhibition,[15]; at 100.0 µM,32%
same,growth inhibition,[1]; at 1.2 µM,2%
same,growth inhibition,[1]; at 3.7 µM,3%
same,growth inhibition,[1]; at 11.0 µM,12%
same,growth inhibition,[1]; at 33.0 µM,24%
same,growth inhibition,[1]; at 100.0 µM,39%
same,growth inhibition,[2]; at 1.2 µM,0%
same,growth inhibition,[2]; at 3.7 µM,1%
same,growth inhibition,[2]; at 11.0 µM,14%
same,growth inhibition,[2]; at 33.0 µM,25%
same,growth inhibition,[2]; at 100.0 µM,42%
same,growth inhibition,[3]; [16],-25%
same,growth inhibition,[3]; [17],40%
same,growth inhibition,[3]; at 50.0 µM,23.3%
same,growth inhibition,[4]; at 1.2 µM,6%
same,growth inhibition,[4]; at 3.7 µM,15%
same,growth inhibition,[4]; at 11.0 µM,45%
same,growth inhibition,[4]; at 33.0 µM,39%
same,growth inhibition,[4]; at 100.0 µM,35%
COc1ccc(/C=C2\NC(=S)N(/C=C3\C(=O)Oc4ccccc4C3=O)C2=O)cc1,growth inhibition,[5]; at 1.2 µM,-1%
same,growth inhibition,[5]; at 3.7 µM,-1%
same,growth inhibition,[5]; at 11.0 µM,3%
same,growth inhibition,[5]; at 33.0 µM,5%
same,growth inhibition,[5]; at 100.0 µM,21%
same,growth inhibition,[6]; at 1.2 µM,1%
same,growth inhibition,[6]; at 3.7 µM,1%
same,growth inhibition,[6]; at 11.0 µM,1%
same,growth inhibition,[6]; at 33.0 µM,4%
same,growth inhibition,[6]; at 100.0 µM,15%
same,growth inhibition,[7]; at 1.2 µM,-2%
same,growth inhibition,[7]; at 3.7 µM,-3%
same,growth inhibition,[7]; at 11.0 µM,-1%
same,growth inhibition,[7]; at 33.0 µM,-1%
same,growth inhibition,[7]; at 100.0 µM,-2%
same,growth inhibition,[8]; at 1.2 µM,-5%
same,growth inhibition,[8]; at 3.7 µM,-5%
same,growth inhibition,[8]; at 11.0 µM,-3%
same,growth inhibition,[8]; at 33.0 µM,-8%
same,growth inhibition,[8]; at 100.0 µM,28%
same,growth inhibition,[9]; at 1.2 µM,-4%
same,growth inhibition,[9]; at 3.7 µM,4%
same,growth inhibition,[9]; [16],3%
same,growth inhibition,[9]; at 11.0 µM,-17%
same,growth inhibition,[9]; at 33.0 µM,5%
same,growth inhibition,[9]; [17],24%
same,growth inhibition,[9]; at 50.0 µM,70.2% (active)
same,growth inhibition,[9]; at 100.0 µM,20%
same,growth inhibition,[10]; at 1.2 µM,0%
same,growth inhibition,[10]; at 3.7 µM,1%
same,growth inhibition,[10]; [16],-1%
same,growth inhibition,[10]; at 11.0 µM,3%
same,growth inhibition,[10]; at 33.0 µM,15%
same,growth inhibition,[10]; [17],1%
same,growth inhibition,[10]; at 50.0 µM,56.2%
same,growth inhibition,[10]; at 100.0 µM,24%
same,growth inhibition,[11]; at 1.2 µM,1%
same,growth inhibition,[11]; at 3.7 µM,0%
same,growth inhibition,[11]; at 11.0 µM,2%
same,growth inhibition,[11]; at 33.0 µM,7%
same,growth inhibition,[11]; at 100.0 µM,21%
same,growth inhibition,[12]; [16],0%
same,growth inhibition,[12]; [17],8%
same,growth inhibition,[12]; at 50.0 µM,84.2% (active)
same,growth inhibition,[13]; at 1.2 µM,-6%
same,growth inhibition,[13]; at 3.7 µM,-6%
same,growth inhibition,[13]; at 11.0 µM,-9%
same,growth inhibition,[13]; at 33.0 µM,11%
same,growth inhibition,[13]; at 100.0 µM,34%
same,growth inhibition,[14]; [16],41%
same,growth inhibition,[14]; [17],26%
same,growth inhibition,[14]; at 50.0 µM,89.2% (active)
same,growth inhibition,[15]; at 1.2 µM,-3%
same,growth inhibition,[15]; at 3.7 µM,-2%
same,growth inhibition,[15]; [16],-5%
same,growth inhibition,[15]; at 11.0 µM,-2%
same,growth inhibition,[15]; at 33.0 µM,4%
same,growth inhibition,[15]; [17],4%
same,growth inhibition,[15]; at 50.0 µM,79.2% (active)
same,growth inhibition,[15]; at 100.0 µM,15%
same,growth inhibition,[1]; at 1.2 µM,-6%
same,growth inhibition,[1]; at 3.7 µM,-1%
same,growth inhibition,[1]; at 11.0 µM,-1%
same,growth inhibition,[1]; at 33.0 µM,5%
same,growth inhibition,[1]; at 100.0 µM,27%
same,growth inhibition,[2]; at 1.2 µM,0%
same,growth inhibition,[2]; at 3.7 µM,2%
same,growth inhibition,[2]; at 11.0 µM,2%
same,growth inhibition,[2]; at 33.0 µM,20%
same,growth inhibition,[2]; at 100.0 µM,35%
same,growth inhibition,[3]; [16],4%
same,growth inhibition,[3]; [17],2%
same,growth inhibition,[3]; at 50.0 µM,72.8% (active)
same,growth inhibition,[4]; at 1.2 µM,-3%
same,growth inhibition,[4]; at 3.7 µM,-1%
same,growth inhibition,[4]; at 11.0 µM,1%
same,growth inhibition,[4]; at 33.0 µM,5%
same,growth inhibition,[4]; at 100.0 µM,14%
